Sampled rows, rich in hits. Any-hit rate of the full collection: about 9.4%.
ELG1 repair inh: ELG1-dependent DNA repair inhibition; HEK293T ELG1-luciferase reporter, luminescence, 16 h; DNA damage induced by 5-fluorouridine; Potency, µM (titrated, usually from 46.1 µM), without a hit: at the top dose activity change, negative = inhibition, most hits filed as inhibitors; hit rate 2.3% among 330,000; AID 504467; also: % is scaled to controls: 0 for no effect and ±100 for the full control effect; nearly all actives have a fitted effect of over 55% in size
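Quantitative HTS, concentration-response format. 2,000 cells/well co-treated with 5-fluorouridine and compound, 16 hr in 5% CO2 at 37 °C; ONE-Glo luminescence read after 30 min.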
Rab9 promoter act: Rab9 promoter activation | Huh7 Rab9 promoter-luciferase reporter, luminescence, 24 h | Potency, µM (highest dose often 9.22 µM), without a hit: at the highest dose activation, negative = inhibition, most hits filed as activators | hit rate 2.8% among 320,000 | AID 485297; also: % of control where 0% means no effect; nearly all actives have a fitted effect of over 60% in size
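Luminescence read-out: Huh7 cells stably expressing Rab9-luciferase, treated 24 h with compound at 37 °C, then lysed with luciferase reagent for 10 min at ambient before reading.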
ELG1 genotoxic: genotoxicity induction in ELG1-luciferase HEK293T cells | AID 504466 | Potency, µM (doses to about 46 µM), for the others: top-dose activity change, positive = activation, usual class: activators | hit rate 1.3% among 330,000 | HEK293T ELG1-luciferase reporter, luminescence, 16 h; also: % of control where 0% means no effect; nearly all actives have a fitted effect of over 60% in size
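Genotoxicity was scored as increased ELG1-luciferase reporter signal, measured by ONE-Glo luminescence (30 min, room temperature). Compound or vehicle exposure of the HEK293T reporter cells lasted 16 hr at 37°C.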
FLuc modulator: inhibits or activates purified firefly luciferase, miR-21 counter-screen; hit rate 6.9% among 360,000; purified FLuc, Km substrates, luminescence inhibition; Potency, µM (top dose mostly 57.5 µM), inactives show at the highest dose activity change, negative = inhibition, usual class: inhibitors; P08659;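 also: plate controls were vehicle for no effect and reference inhibitor for full effect; nearly all actives have a fitted effect of over 55% in size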
Target sequence (P08659 whole entry, looked up): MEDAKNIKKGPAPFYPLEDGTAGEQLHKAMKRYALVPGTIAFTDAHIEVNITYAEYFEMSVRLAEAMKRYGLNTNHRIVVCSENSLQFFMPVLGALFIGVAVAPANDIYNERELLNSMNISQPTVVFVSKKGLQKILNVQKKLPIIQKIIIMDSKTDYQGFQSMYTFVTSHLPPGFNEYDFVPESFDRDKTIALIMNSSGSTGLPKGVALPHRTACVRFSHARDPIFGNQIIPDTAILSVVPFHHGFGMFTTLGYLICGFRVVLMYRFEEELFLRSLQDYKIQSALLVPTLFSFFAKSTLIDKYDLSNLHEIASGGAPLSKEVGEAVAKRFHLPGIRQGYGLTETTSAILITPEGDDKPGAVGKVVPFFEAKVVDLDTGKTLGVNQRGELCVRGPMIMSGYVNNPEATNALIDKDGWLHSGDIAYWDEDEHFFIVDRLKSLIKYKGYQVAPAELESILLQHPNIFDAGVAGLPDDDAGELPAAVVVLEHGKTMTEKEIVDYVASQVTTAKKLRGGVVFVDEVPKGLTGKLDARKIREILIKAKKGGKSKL
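Biochemical qHTS of compounds, final roughly 60 µM downward over six points, against 10 nM purified firefly luciferase using Km concentrations of substrates (10 uM D-luciferin, 10 uM ATP) in Tris acetate pH 7.5 buffer; luminescence output.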
SMN2 splice enh: SMN2 splice variant enhancement. HEK293 SMN2-luciferase splicing reporter, luminescence, 30-36 h. Potency, µM (doses to about 46.1 µM), inactives show at the top dose activity change, positive = activation, most hits filed as activators. hit rate 2.8% among 210,000. AID 1458; also: % of control where 0% means no effect; nearly all actives have a fitted effect of over 55% in size
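qHTS luciferase splicing reporter: luminescence rises when SMN2 exon 7 is included in transfected HEK293 cells. Compound exposure lasted 30-36 h at 37C, with 4.5 mM final sodium butyrate as control, followed by a ONE-Glo read.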
NPC1 promoter act: activators of NPC1 promoter; hit rate 2.4% among 320,000; Huh7 NPC1 promoter luciferase reporter, 24 h; AID 485313; Potency, µM (highest dose often 9.22 µM), for the others: at the highest dose activation, hits mostly activators; also: % of control where 0% means no effect; nearly all actives have a fitted effect of over 60% in size
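Luciferase expression driven by the NPC1 promoter was measured in stably transfected Huh7 cells after a 24 h compound incubation, using a luciferase reagent and a luminescence read.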
* hit, by the source's call; ? = inconclusive; · = no result given; [ ] = remark or other dose. Calls follow the shape of the dose curve; as a rule, active = well fitted curve in the direction sought with a large enough effect; inconclusive = small, poorly fitted or top-dose-only effect, or another doubt; inactive = no such curve, though single readings can be large; an effect the other way counts as inactive or inconclusive. Potency is read from the fitted curve at half-maximal effect.

SMILES | ELG1 repair inh | Rab9 promoter act | ELG1 genotoxic | FLuc modulator | SMN2 splice enh | NPC1 promoter act
O=C(O)c1ccc(NS(=O)(=O)c2cccc3cccnc23)cc1 | 2% | -5% | 1% | -1% | -7% | 0%
Cc1cccc(N2CCN(C(=O)C3CCC(CNS(=O)(=O)c4cccs4)CC3)CC2)c1C (stereo not drawn) | 9.2µM* | -16% | -6% | 3% | · | -3%
O=C(CNC(=O)c1ccccc1C(=O)O)c1ccccc1 | ? | 3.5µM* | ? | 12µM* | -8% | 2.8µM*
Cc1ccc(CNC(=O)NC23CC4CC(CC(C4)C2)C3)cc1 | -12% | -4% | -2% | -1% | -20% | -1%
CCCCNc1nc2c(-c3cccc(Br)c3)nnn2c2ccccc12 | · | · | · | 1% | 0% | ·
COc1ccccc1C(=O)NNC(=O)c1cccc(F)c1 | ? | ? | ? | 15µM* | 3.2µM* | ?
CC(C)C(NC(=O)c1ccc(C(C)(C)C)cc1)C(=O)OCC(=O)NC(=O)Cc1ccccc1 (stereo not drawn) | 0% | -4% | 0% | 21µM* | 17% | 1%
O=C(Nc1ccc(N2CCCCC2)cc1)c1ccc([N+](=O)[O-])o1 | ? | 2.5µM* | 6.5µM* | 1.5µM* | · | 0.5µM*
Cc1ccc(CNC(=O)CCc2c(C)c3cc4c(C)coc4cc3oc2=O)cc1 | · | · | · | 1% | 26% | ·
CCOC(=O)N=Nc1c2ccccc2c2nc3no[nH]c3nc12 | 1.5µM* | -40% | -7% | -3% | -113% | -40%
COc1ccc(NC(=O)/C(C#N)=C\c2ccc(-c3cc(C(=O)O)ccc3C)o2)cc1 | -1% | -5% | -3% | 19µM* | · | -3%
Cc1ccc(NC(=O)CN2CCOCC2)c(Br)c1 | ? | 27% | ? | ? | · | 25%
CCc1ccccc1Nc1nn2c(=O)c3ccc(C(=O)NC4CCCCC4)cc3nc2s1 | · | · | · | -3% | · | ·
CCC(C)NC(=O)CSc1nc2cc3c(cc2c(=O)n1CCCC(=O)NCCc1ccc(OC)c(OC)c1)OCO3 (stereo not drawn) | · | · | · | -3% | · | ·
Cc1ccc(-n2ncc3c(SCc4ccccn4)ncnc32)c(C)c1 | ? | ? | 0% | ? | 1.8µM* | 1%
CCCC(=O)Nc1ccc(Br)cn1 | 15% | 24% | -7% | -4% | 23% | 0%
O=C(Nc1ccc(-c2csc(Nc3ccccc3)n2)cc1)c1cc([N+](=O)[O-])cc(C(F)(F)F)c1 | 9.2µM* | -18% | -21% | -7% | · | -13%
CC(C)n1c2ccccc2c2nnc(SCC(=O)Nc3ccccc3C(=O)O)nc21 | -18% | 1% | 2% | 19µM* | -20% | -1%
COc1ccc(N2CCN(C(=O)CN(c3ccccc3)S(=O)(=O)c3ccc(OC)cc3)CC2)cc1 | ? | -4% | -20% | 3% | -18% | 11%
CN(C)CCC(=O)[C@@]1(O)CC[C@H]2[C@H]3CC=C4C[C@@H](O)CC[C@]4(C)[C@H]3CC[C@]21C | · | · | · | · | -4%[9.22 µM] | ·
O=C(Nc1sc2c(c1C(=O)NCc1ccco1)CCCC2)c1cc(=O)c2ccccc2o1 | · | · | · | -17% | 15% | ·
O=C(COC(=O)c1cccc(S(=O)(=O)N2CCOCC2)c1)c1ccccc1 | 16% | -2% | -3% | 13µM* | · | -4%
O=C(NNC(=O)C1C2CCC(C2)C1C(=O)O)c1ccc(Br)o1 (stereo not drawn) | 1% | -4% | 0% | -6% | 4% | -2%
CCOC(=O)Cn1nc(NC(=O)c2ccc(C(=O)OC)cc2)cc1C | 25% | 17% | 18% | 11µM* | · | ?
CCCC(=O)Nc1ccc(C#Cc2ccccc2)cc1 | ? | 2.8µM* | ? | 4.8µM* | ? | 1.6µM*
SMILES | ELG1 repair inh | Rab9 promoter act | ELG1 genotoxic | FLuc modulator | SMN2 splice enh | NPC1 promoter act
COc1ccc(C(=O)Nc2ccccc2C(=O)NCc2ccco2)cc1OC | 15µM* | 9% | -5% | -14% | 19% | 1%
O=C(CSc1nc2c(c(=O)n1-c1ccccc1)SCC2)N1CCN(c2ccccc2)CC1 | 23µM* | 2% | -7% | 2% | -23% | -3%
C#CCn1c(C2CC(=O)N(c3ccc(OC)cc3)C2)nc2ccccc21 (stereo not drawn) | · | · | · | -6% | -6% | ·
Cc1csc2nc(CCNS(=O)(=O)c3cccs3)cn12 | ? | ? | 21µM* | 24µM* | 15% | ?
O=C(NCc1ccc(Cl)cc1)C1CCCN(c2ncnc3c2nc2n3CCCCC2)C1 (stereo not drawn) | 15µM* | -1% | -10% | -5% | · | -5%
Cc1ccc(CCC(=O)Nc2ccccc2F)s1 | ? | ? | 10µM* | 7.6µM* | ? | ?
CCOC(=O)c1cnc(-n2nc(C)cc2C)nc1NCc1ccc2c(c1)OCO2 | 21µM* | 2% | -6% | -2% | -18% | 0%
CS(=O)(=O)c1ccc(C(=O)Nc2cc(S(C)(=O)=O)ccc2Cl)cc1 | ? | -1% | 2% | 0% | · | 3%
COc1cccc(-c2noc(C3CCCN(C(=O)c4ccc(F)cc4F)C3)n2)c1 (stereo not drawn) | 15% | 0% | -2% | -5% | · | 1%
Cc1c(CCC(=O)O)c(=O)oc2cc(OCc3ccccc3Br)ccc12 | 1% | -3% | -3% | ? | · | -4%
CCc1cc2c(COC(=O)c3cccc(S(C)(=O)=O)c3)cc(=O)oc2cc1O | ? | -3% | -18% | -3% | · | -3%
CC(C)Oc1ccc(-c2nc(NCC3CCCO3)c3ccccc3n2)cc1 (stereo not drawn) | ? | 3% | -7% | 9.5µM* | · | -3%
CC(=NNC(=O)c1ccc(NS(=O)(=O)c2ccc(Br)cc2)cc1)c1cccnc1 | -5% | · | -2% | · | · | ·
CCCCCCC(=O)c1c(C)[nH]c(C(=O)OCC)c1C | ? | 27% | 14µM* | ? | ? | 26%
O[C@@H](c1cc([C@@]23C[C@H]4CC[C@@H]2C[C@H](C4)C3)nc2c(Cl)cc(Cl)cc12)C1CCCCN1 (stereo partly drawn) | · | · | · | · | 1%[9.22 µM] | ·
O=C(O)c1cncc(C#CCC2CCCCC2)c1 | ? | 2.8µM* | 1% | ? | · | ?
Cc1cc(C)c2nc(-c3ccccn3)cc(C(=O)Nn3cnnc3)c2c1 | -4% | 2% | 0% | 19µM* | 0% | -3%
Cc1ccc(CNC(=O)CSc2ccc(-c3cccs3)nn2)cc1 | 1% | -2% | -3% | -1% | 3% | -6%
O=C(Nc1cccc(-c2nc3ccccc3o2)c1)c1cc([N+](=O)[O-])ccc1N1CCOCC1 | · | · | · | ? | 6% | ·
CCOc1ccc2nc(NC(=O)CN3CCN(CC)CC3)sc2c1 | 2% | 0% | 3% | -18% | · | 4%
O=c1[nH]nc(-c2ccccc2)c2ccccc12 | ? | 1% | -10% | -2% | · | 1%
CC(C)(C)c1ccc(-c2cn(-c3ccc(Br)cc3)c3[n+]2CCCS3)cc1 | 4.1µM* | -40% | -13% | -2% | -50% | -30%
CCOC(=O)c1ccc(NC(=O)N(CC)CC)cc1 | ? | 2.5µM* | 16µM* | 19µM* | 11µM* | ?

Assay outcomes (PubChem)
